This assay concerns VDR:RXRa (NR concentration 270 nM, RXRa partner concentration 90 nM). Description: PBM binding z-score (relative to random genomic background probes); higher = stronger binding; sequences stand for … in GC…GCGATTGACAGCGTAGAATGAAGG
The method, then:
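Protein-binding microarray (Agilent 4x180K custom design, double-stranded 60-nt probes: 5' GC cap, 34-nt variable region, 24-nt constant primer region; full probe sequence given). Purified or IVT nuclear receptor:RXRα heterodimers (3:1 NR:RXRα, mostly 270:90 nM) or homodimers were incubated for 1 h in PBS with 2% milk and no ligand, then detected with Alexa488 antibodies. Fluorescence from o1-orientation probes (~5 replicates averaged) was converted to z-scores against 500 random hg19 background probes. Variable regions are seed direct-repeat (DR0–DR5) sites, all their single-nucleotide variants and half-site ablations.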
TCTGCTTGGTCAACGATGGTCAGCTAATCTGCTA: the PBM binding z-score is -0.63. Next, ATATTTAGGTTAGGGTCATTCAGAAAGTAGGGAA: 4.6; CGTCCAAGGTCAAGGGCAGTGAAAGAGACTCGAA: 3.68. Next, TTACCAAGGTGAAAGGTCGTTGAAGCACGCCTTG: 3.42. Next, ATCGAATGGTCGAGGTGAGTATAGAGAAAGGGAA: -0.226; CCTAGTGGGCCAAAGGTCATTGATTCCAATGCTC: 4.68.

CAAAGTAGGTCAAGAGGTCAAAGTCCGCTTCCCG displayed a PBM binding z-score of 6.25.

Take AGAATGAGGTTAGCAAAGATCAGGGAAACGCTTG: the PBM binding z-score was 0.322. Turning to ATATGTAGTTTAGGGTCATTCAGAAAGTAGGGAA, the PBM binding z-score was 4.64.

In the case of CCTTACGGGTCCCTGACAGGTTATAGCATTTGGA, the PBM binding z-score was -0.165. The result for CGAACTAGGTCACCAGGGCAGTGAAGAGGTTGGA reads 2.32. Regarding TAGCCTAGGTCCTTCAGGGGCCAGTATAGAAAGC, the PBM binding z-score was -0.708. For the sequence CAAACTAGGCCAAGGTCAAAGTCGGTTTGTGCCA, the PBM binding z-score came to 4.19. The result for CAAACTAGGTCACCGGAAGGTCAAAGTTCGCATG reads 6.38. Next, TAGCCTAGGTCATGGGCCAGTTTACCACGCGAAC: 2.61; CGAACTAGGTCACCAGGCCAGTGAAGAGGTTGGA: 1.71; CCGAGTAGGTTACGAGGGGGCTTTCAGTGCGAAT: 2.13. For the sequence CGAACTAGGTCACCAGGACAGTGACGAGGTTGGA, the PBM binding z-score stood at 2.13.

CCGAGTAGGTTACGTGGGGGCATTCAGTGCGAAT showed a PBM binding z-score of 5.48.

The sequence CTCGAAAGGTCGTCCTCAGGTGAGTATACCAAAC came in with a PBM binding z-score of 3.41.

As to GCTGCAAGGTCAACTGATGGTCAGCTAAAGCTCG, the PBM binding z-score is 4.66. As for CGAACTACGTCACCAGGACAGTGAAGAGGTTGGA, the PBM binding z-score is -0.211. Next, CGTCCAAGGTCAAGGTGAGTGAAAGAGACTCGAA: 4.01. Next, ATATGTAGGTTAGGGTCATTCCGAAAGTAGGGAA: 4.54.

Take CGATGTAGGTTAAGGGGGTCATTCAGTTTGAAAG: the PBM binding z-score came out at 7.68. The result for CCAACTAGGTCACCAGGACAGTGAAGAGGTTGGA reads 1.99; that for CATACACGGTCAGCTAGGCCAGAGTAGGGACGGC, -0.0494.

ATCTGTAGGTTATCGGGTCATTCAGTTTGCGCAT gave a PBM binding z-score of 5.17. The result for CTATGTAGGTTATGGGGGTCATTCAGTTTGAAAG reads 7.53. The result for AGCTCTAGGTAAAAGTTCAGTGAATCCCGAGGAT reads 0.974; that for CGTCCAAGGTCAGAGAGGTCAGTGACTGCCGAGT, 7.27; that for CCGAGTATGTTACGAGGGGGCATTCAGTGCGAAT, 4.06.

As to CCTAGTTGGTCAAGGTCTCACACGCTATAGGTAC, the PBM binding z-score is 0.578.

For the sequence CACACTAGGTCAAGAGGTCAAAGTCCGCTTCCCG, the PBM binding z-score stood at 6.08. Next, TATACAGGGTCAAAGGGCAGAGTACGAATGTCGA: 5.43; TCATATAGGTTAAAGGTGAAAGTCGGTGTGGTAA: 3.02.

CCGAGTAGGTTACCAGGGGGCATTCAGTGCGAAT returned a PBM binding z-score of 4.94.

ATATGTGGGTTATCGGGTCATTCAGTTTGCGCAT: the PBM binding z-score was found to be 5.21. Next, CGTCCAACGTCAGCAGGTCAGTGAAAGCGACGTG: -0.198. Take CCGAGTAGATTACGAGGGGGCATTCAGTGCGAAT: the PBM binding z-score was found to be 3.48.

For the origin of these results see the supplement of paper PMC6555819.
